Compounds without any hit were thinned out: in the full panel of roughly 83,000, 20% have a hit.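 Cell lines were cultured in 96-well plates, exposed to a single compound concentration, and assessed for percent growth 48 hours later.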 Values without a mark were called inactive. Calls of active or inactive are those of the source. Rule for the calls: active = growth percent below 10; inactive = the rest.
What was measured:
Assay in all cases: NCI-60 one-dose screen, 48 h (100 = growth as untreated, 0 = no growth, -100 = all killed)
Conditions in all cases: 10 µM unless noted
[1] = system: DU-145 prostate
[2] = system: K-562 leukemia
[3] = system: MALME-3M melanoma
[4] = system: MDA-MB-231 breast
[5] = system: RXF 393 renal
[6] = system: SF-268 CNS
[7] = system: SF-295 CNS
[8] = system: SF-539 CNS
[9] = system: UACC-257 melanoma
[10] = system: M14 melanoma
[11] = system: HCT-15 colon
[12] = system: HT29 colon
[13] = system: SNB-75 CNS
[14] = system: SNB-19 CNS
[15] = system: U251 CNS
[16] = system: PC-3 prostate
[17] = system: SK-MEL-5 melanoma
[18] = system: UACC-62 melanoma
[19] = system: LOX IMVI melanoma
[20] = system: SK-MEL-28 melanoma

Row | Structure (SMILES) | growth [1] | growth [2] | growth [3] | growth [4] | growth [5] | growth [6] | growth [7] | growth [8] | growth [9] | growth [10] | growth [11] | growth [12] | growth [13] | growth [14] | growth [15] | growth [16] | growth [17] | growth [18] | growth [19] | growth [20]
1 | Cc1ccccc1Nc1cc(O)c2c(=O)cc(-c3ccccc3)oc2c1 | 26.8% | 10.2% | 47.9% | 50.7% | 28% | 61.5% | 27.1% | 23.1% | 80.6% | 24.6% | 17.6% | 69.9% | -5.66% (active) | 32.6% | 36.2% | 40.6% | 23.5% | 43.4% | 30.9% | 51.1%
2 | Nc1nc(N)c2c(n1)NC(c1ccc(Cl)cc1)C1CCc3ccccc3C1=N2 (stereo not given) | 64.1% | 31% | 19.6% | 76.8% | 83.3% | 72.3% | 20.7% | 54.3% | 58.2% | 70.4% | 45.9% | 41.9% | 62.1% | 76.1% | 51.1% | 51.6% | 7.87% (active) | 55.2% | 56.8% | 91.3%
3 | Cc1cc2c(cc1C)N(C(=O)CCl)CC(=O)N2 | 78.6% | 2.9% (active) | 9.7% (active) | 51.3% | 31.2% | 60.9% | 99.5% | 93.2% | 59.5% | 55% | 7.57% (active) | -60% (active) | 74.4% | 88% | 14.4% | 71.2% | 43.8% | 70.7% | -9.81% (active) | 77.1%
4 | CCN1CCN(CC(=O)Nc2nc3ccc(NCc4ccc(F)cc4)cc3s2)CC1 | 95.1% | 58.8% | 90.7% | 91% | 94.8% | 94.3% | 99% | 74.1% | 108% | 91.4% | 67.3% | 77.4% | 90.8% | 99.2% | 81.9% | 78.9% | 90.8% | 87.4% | 78.6% | 102%
5 | C/C(=N\O)c1ccc(NC(=O)CSc2nnc(-c3cc(-c4ccc(S(C)(=O)=O)cc4)nc4ccccc34)n2-c2ccccc2)cc1 | 92.6% | 73.4% | 94.4% | 76.9% | 98.7% | 77.4% | 99.4% | 83.4% | 99.1% | 93% | 84.7% | 102% | 57% | 87.6% | 93.5% | 68.5% | 74.8% | 80.6% | 76.7% | 102%
6 | C=C1CC[C@@H]2C(C)(C)[C@@H](O)CC[C@@]2(C)[C@@H]1COc1ccc2ccc(=O)oc2c1 | 91.8% | 53.3% | 89% | 89.4% | 88.5% | 78% | 62.5% | 86.1% | 77.3% | 80.4% | 66.7% | 64.3% | 83.8% | 85.8% | 75.8% | 49.7% | 61.7% | 55.1% | 82.8% | 92.3%
7 | CCN(CC)CCN1C(=O)c2c(c(C)c3c(oc4ccc(O)cc43)c2C)C1=O | 0.0633% (active) | 6.29% (active) | 73.3% | -28.7% (active) | 98.2% | 37.1% | 89.7% | -99.5% (active) | 93.1% | 38.3% | 10.5% | 67.9% | 94.3% | 24.7% | -23.8% (active) | 49.7% | 77.2% | 56.6% | -94.1% (active) | 72.2%
8 | Cc1cccc(N2CCC(=O)NC2=S)c1 | 116% | 112% | 95.9% | 89.9% | 115% | 99.4% | 103% | 96.7% | 105% | 97.3% | 107% | 113% | 92.5% | 99.4% | 104% | 98.3% | 101% | 96.4% | 97.2% | 110%
9 | O=C(Oc1ccc(CCl)cc1)c1ccccc1 | -92.9% (active) | -37.5% (active) | -69.3% (active) | -82% (active) | -90.5% (active) | -79.3% (active) | -92.5% (active) | -87.6% (active) | -67.4% (active) | -82.7% (active) | -87.4% (active) | -58.4% (active) | -98.6% (active) | -86.4% (active) | -86.3% (active) | -91.3% (active) | -99% (active) | -76.9% (active) | -85.1% (active) | -75.6% (active)
10 | CS(=O)(=O)c1nnc(-c2ccccc2)s1 | 88% | 78.4% | 88.1% | 101% | 110% | 94.8% | 106% | 106% | 91% | 74% | 71.4% | 82.2% | 103% | 107% | 106% | 96.4% | 99.4% | 82.7% | 71.2% | 97.3%
11 | CS(=O)(=O)c1ccc(NC(=O)c2ccccc2)nc1 | 108% | 100% | 108% | 99.1% | 106% | 107% | 106% | 104% | 95.6% | 115% | 104% | 83.6% | 104% | 95.7% | 102% | 93.6% | 101% | 95.4% | 98.6% | 112%
12 | C=Cc1cnc(Nc2ccc(OC)cc2)nc1NCCCNC(=O)C1CCC1 | 46.3% | 34.3% | 52.5% | -6.62% (active) | -1.29% (active) | 28.5% | 59.6% | 22% | 70.5% | 46.8% | 35.7% | 8.04% (active) | -5.11% (active) | 57.5% | 29% | 64.2% | 37.5% | 82.3% | 20.4% | 80.3%
13 | CNC(=O)c1ccccc1Nc1nc(Nc2cc(OC)c(OC)c(OC)c2)ncc1Br | 9.08% (active) | 8.02% (active) | -39.5% (active) | -3.87% (active) | -64.8% (active) | -32.7% (active) | -6.65% (active) | -79.2% (active) | -30.9% (active) | -52.9% (active) | 3.34% (active) | -0.259% (active) | -55% (active) | 6.35% (active) | -9.93% (active) | 61.4% | -22.3% (active) | -69.6% (active) | -60.3% (active) | -13.6% (active)
14 | CCOC(=O)CC1CSC(Nc2ccccc2)=N1 (stereo not given) | 103% | 96.4% | 102% | 105% | 114% | 98.7% | 104% | 105% | 97.9% | 103% | 107% | 96.8% | 99.7% | 104% | 99.5% | 99.9% | 103% | 99.7% | 97.3% | 115%
15 | [2H]C([2H])([2H])Oc1ccc(F)cc1/C=C/C(=O)/C=C(/C=C/c1cc(F)ccc1OC([2H])([2H])[2H])OB(F)F | 85.1% | 47.6% | 68.7% | 98.4% | 100% | 98.6% | 101% | 113% | 78.7% | 70.1% | 63.8% | 80.2% | 94% | 94.9% | 43.3% | 66.7% | 94.5% | 68.8% | 57.1% | 94.2%

— PubChem BioAssay (NCI)
